Laboratory results from PubChem BioAssay (NCATS).
Results filed as inconclusive are left out. Activity calls are given as the source filed them. Unless noted, calls follow the shape of the dose curve; as a rule, active = well fitted curve in the direction sought with a large enough effect; inconclusive = small, poorly fitted or top-dose-only effect, or another doubt; inactive = no such curve, though single readings can be large; an effect the other way counts as inactive or inconclusive.

Assays:
[1] = AP1 Signaling Pathway (AID 357; active = well fitted curve in either direction with a large enough effect, not every such curve was filed as active;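 also: ME-180 reporter cells stimulated with EGF at its EC50 level; % is scaled to controls: 0 for no effect and ±100 for the full control effect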); conditions: ME-180 (cervical carcinoma) AP-1-bla reporter, EGF-induced, beta-lactamase ratio, 5 h; at 7.69 µM (top of the series) unless noted
In short: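 Cells are seeded overnight, exposed to compound titrations and an EC50 level of EGF for 5 hours at 37 °C, then loaded with CCF4 dye for 2.5 hours. Beta-lactamase activity under the AP-1 element is read as a blue/green ratio.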

[2] = NFAT Signaling Pathway (AID 444; active = well fitted curve in either direction with a large enough effect, not every such curve was filed as active;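 also: carbachol stimulus at about its EC50 of 1 µM final; % is scaled to controls: 0 for no effect and ±100 for the full control effect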); conditions: Jurkat NFAT-bla M1, carbachol, beta-lactamase ratio, 5 h; at 7.69 µM (top of the series) unless noted
In short: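 Jurkat cells with NFAT-driven β-lactamase reporter and co-expressed M1 receptor, stimulated with carbachol (final 1 uM, ~EC50), compound titration, 5 h at 37 °C. CCF4 loaded 1 h at RT; 460/530 nm ratio gave %activity and AC50.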

[3] = Stat Signaling Pathway (AID 446; active = well fitted curve in either direction with a large enough effect, not every such curve was filed as active;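 also: ME-180 cervical cancer cells given 40 pM IL-6 alongside compound; SIE-controlled beta-lactamase reporter measured as 460/530 nm FRET emission ratio; % is scaled to controls: 0 for no effect and ±100 for the full control effect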)
In short: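 Normalization used AC90 stimulation (300 pM IL-6) and AC90 inhibition (125 nM pan-JAK inhibitor at 40 pM IL-6). The underlying signal is SIE-driven beta-lactamase in ME-180 cells after 5 h IL-6 exposure with compound.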

[4] = biological target: Glucocorticoid receptor (Homo sapiens) (UniProt P04150); assay: GR-GFP Redistribution (AID 450;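 active = compounds whose dose series gives a full or clear partial fitted curve of increased nuclear translocation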; also: potency is read from the fitted curve at half-maximal effect); conditions: U2OS GR-GFP nuclear translocation, laser cytometry, 2 h
[5] = biological target: Rap guanine nucleotide exchange factor 3 (Homo sapiens) (UniProt O95398); assay: Confirmatory qHTS for agonist of cAMP-regulated guanine nucleotide exchange factor 3 (EPAC1) (AID 1645881);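 also: EPAC1 catalysed release of BODIPY-GDP from Rap1B seen as fluorescence loss; 100% = effect of cAMP agonist control; nearly all actives have a fitted effect of over 75% in size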
[6] = biological target: Rap guanine nucleotide exchange factor 4 (Homo sapiens) (UniProt Q8WZA2); assay: Confirmatory qHTS for agonist of cAMP-regulated guanine nucleotide exchange factor 4 (EPAC2) (AID 1645884);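 also: nucleotide exchange releases bodipy-GDP from Rap1 and this lowers its fluorescence; % is scaled to controls: 0 for no effect and ±100 for the full control effect; nearly all actives have a fitted effect of over 65% in size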
[7] = biological target: Rap guanine nucleotide exchange factor 4 (Homo sapiens) (UniProt Q8WZA2); assay: Confirmatory qHTS for antagonist of cAMP-regulated guanine nucleotide exchange factor 4 (EPAC2) (AID 1645885); also: nearly all actives have a fitted effect of over 25% in size; also: potency is read from the fitted curve at half-maximal effect
[8] = biological target: Rap guanine nucleotide exchange factor 3 (Homo sapiens) (UniProt O95398); assay: Counterscreen qHTS for antagonist of cAMP-regulated guanine nucleotide exchange factor 3 (EPAC1) (AID 1645888);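 also: fluorescence loss as bound BODIPY-GDP is released from Rap1B; % of control where 0% means no effect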
In short: (§1)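 Rap1B–BODIPY-GDP (250 nM) with 50 uM GDP; compounds pin-transferred to 9.74 nM–152 uM final (activator) or from 7.32 nM upwards (inhibitor). Fluorescence Ex/Em 480/540 nm read at 5 and 30 min, then after adding cAMP or buffer, at room temperature.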

[9] = biological target: Rap guanine nucleotide exchange factor 3 (Homo sapiens) (UniProt O95398); assay: Counterscreen qHTS for agonist of cAMP-regulated guanine nucleotide exchange factor 3 (EPAC1) (AID 1645889); also: % of control where 0% means no effect; nearly all actives have a fitted effect of over 40% in size
In short: as §1

[10] = biological target: Lysosomal acid glucosylceramidase (Homo sapiens) (UniProt P04062); assay: Glucocerebrosidase-p2 (AID 348; in the data active = potency below about 10 µM; also: potency is read from the fitted curve at half-maximal effect); conditions: purified GBA, blue fluorogenic substrate, 40 min
In short: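 Normal human glucocerebrosidase (0.2 nM) with blue fluorogenic substrate (80 uM final) in citrate/phosphate pH 5.9 with 10mM sodium taurocholate, 0.01% tween-20; 40 min RT, NaOH/glycine stop; fluorescence Ex 365/Em 440; AC50 from a titration from 0.6 nM upwards.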

[11] = biological target: Cytochrome P450 1A2 (Homo sapiens) (UniProt P05177); assay: p450-cyp1a2 (AID 410; calls by dose curve; also: potency is read from the fitted curve at half-maximal effect)
In short: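 Read-out is luminescence from luciferin produced by CYP1A2 demethylation of Luciferin-ME (100uM, at Km). Detection reagent stopped the 60 min NADPH-dependent reaction; signals were normalized to 57 uM furafylline.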

[12] = biological target: Glucocorticoid receptor (Homo sapiens) (UniProt P04150); assay: GR-EFC Redistribution (AID 451; calls by dose curve; also: potency is read from the fitted curve at half-maximal effect); conditions: CHO-K1 GR-EFC translocation, beta-gal luminescence, 2 h
In short: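 CHO-K1 cells expressing nuclear EA and GR-ED fragments of b-gal; compounds titrated up to 46 uM final, 2 h at 37 C. GR nuclear translocation read as complemented b-gal luminescence after 1 h RT detection.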

[13] = biological target: Mitogen-activated protein kinase 10 (Mus musculus) (UniProt Q61831); assay: JNK3 AlphaScreen Assay (AID 530; active = well fitted curve in either direction with a large enough effect, not every such curve was filed as active;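 also: kinase came from lysate of stimulated human HepG2 cells; signal reports phosphorylation of biotinylated GST-cJun 1-79 at Ser73 with 10 µM ATP; % is scaled to controls: 0 for no effect and ±100 for the full control effect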)
In short: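 HepG2 lysate (IL-1b/TNFa pre-activated) + biotin-GST-cJun 1-79 + anti-pSer73 cJun; cpd titration, 15 min RT; ATP 10 uM start; Tris pH 7.6, MgCl2, DTT, vanadate; beads in EDTA buffer; AlphaScreen.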

[14] = biological target: 3',5'-cyclic-AMP phosphodiesterase 4B (Homo sapiens) (UniProt Q07343); assay: qHTS Assay for Inhibitors of PDE-IV (AID 607; active = well fitted activation curve with a large enough effect in the main read-out, with a control signal flat, not every such curve was filed as active; also: % of control where 0% means no effect)
In short: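 HEK293 ACTOne cells with CNG channel (1000/well), endogenous PDE4; membrane potential dye, compounds up to 22.9 uM final. Fluorescence Ex 535/Em 590; RO 20-1724 (100 uM final) as reference.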

[15] = biological target: Cytochrome P450 2C9 (Homo sapiens) (UniProt P11712); assay: qHTS Assay for Inhibitors and Substrates of Cytochrome P450 2C9 (AID 883); also: potency is read from the fitted curve at half-maximal effect; nearly all actives have a fitted effect of over 60% in size
In short: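 Human CYP2C9 (10nM) with Luciferin-H at 100uM (its KM) in 25mM KPO4; compound preincubated 10 min at 37C, then NADPH regeneration for 60 min at 37C. Luciferin read by luminescence after detection reagent; normalized to 57uM sulphaphenazole as full inhibition.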

[16] = biological target: Cytochrome P450 3A4 (Homo sapiens) (UniProt P08684); assay: qHTS Assay for Inhibitors and Substrates of Cytochrome P450 3A4 (AID 884); also: potency is read from the fitted curve at half-maximal effect; nearly all actives have a fitted effect of over 50% in size
In short: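 Luminescent readout of luciferin produced by CYP3A4 (20 nM) dealkylation of Luciferin-PPXE, 25 uM (its KM). NADPH-driven reaction ran 60 min at RT after 10 min compound preincubation; data scaled to 57 uM ketoconazole as 100% inhibition.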

[17] = biological target: Cytochrome P450 3A4 (Homo sapiens) (UniProt P08684); assay: qHTS Assay for Activators of Cytochrome P450 3A4 (AID 885); also: nearly all actives have a fitted effect of over 65% in size
In short: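 Human CYP3A4 dealkylates Luciferin-PPXE to luciferin, which luciferase detection converts to light. Substrate was at its KM (25uM), buffer 200mM KPO4, reaction 60 min at RT.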

[18] = biological target: Cytochrome P450 2D6 (Homo sapiens) (UniProt P10635); assay: qHTS Assay for Inhibitors and Substrates of Cytochrome P450 2D6 (AID 891); also: potency is read from the fitted curve at half-maximal effect; nearly all actives have a fitted effect of over 60% in size
In short: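 Luminescent read-out of luciferin formed by 5 nM human CYP2D6 demethylating 30 uM Luciferin-ME EGE (Km level) over 60 min at room temperature after NADPH regeneration addition. Data normalized to full inhibition by 1.43 uM quinidine.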

[19] = qHTS for Inhibitors of Plasmodium falciparum (DD2) proliferation (AID 504314);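 also: parasite DNA measured by SYBR Green fluorescence after red cell lysis; plate controls were DMSO vehicle for no effect and artemisinin wells for full effect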
In short: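 Parasite proliferation measured as SYBR Green signal from Plasmodium DNA, mature erythrocytes lacking DNA. 72 h incubation, 37C; activity scaled between vehicle and 0.29 uM artemisinin, with correction from vehicle-only plates.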

[20] = qHTS for Inhibitors of Plasmodium falciparum (GB4) proliferation (AID 504315);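 also: 0% = DMSO vehicle and -100% = 0.29 µM artemisinin control; nearly all actives have a fitted effect of over 50% in size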
In short: (§2)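 Parasite growth measured as SYBR Green DNA fluorescence (ex 485, em 535 nm) after overnight lysis following 72 h culture at 37 °C, 0.3% parasitemia, 2.5% hematocrit. Values normalized against DMSO and 0.29 uM artemisinin controls, with plate-stack correction.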

[21] = qHTS for Inhibitors of Plasmodium falciparum (7G8) proliferation (AID 504316);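 also: 0% = DMSO vehicle and -100% = 0.29 µM artemisinin full kill; nearly all actives have a fitted effect of over 65% in size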
In short: as §2

[22] = qHTS for Inhibitors of Plasmodium falciparum (HB3) proliferation (AID 504318);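 also: 0% = DMSO vehicle and -100% = artemisinin control; nearly all actives have a fitted effect of over 60% in size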
In short: as §2

[23] = qHTS for Inhibitors of Plasmodium falciparum (CP250) proliferation (AID 504320);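 also: plate controls were DMSO vehicle for no effect and 0.29 µM artemisinin control for full effect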
In short: as §2

[24] = biological target: Tyrosyl-DNA phosphodiesterase 1 (Homo sapiens) (UniProt Q9NUW8); assay: Confirmation Assay for Inhibitors of Tyrosyl-DNA Phosphodiesterase (TDP1) (AID 489007); conditions: recombinant human TDP1 enzymatic activity, dose-response; also: potency is read from the fitted curve at half-maximal effect; nearly all actives have a fitted effect of over 40% in size
In short: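 Loss of AlphaScreen signal reports Tdp1 cleavage of a dual-labelled DNA substrate. Conditions: 1 nM E. coli-derived enzyme, 15 nM substrate, 15 min compound preincubation, 5 min reaction, 10 min bead incubation, all at room temperature.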

Chain of Rap guanine nucleotide exchange factor 4 (Homo sapiens) (Q8WZA2 whole entry, looked up): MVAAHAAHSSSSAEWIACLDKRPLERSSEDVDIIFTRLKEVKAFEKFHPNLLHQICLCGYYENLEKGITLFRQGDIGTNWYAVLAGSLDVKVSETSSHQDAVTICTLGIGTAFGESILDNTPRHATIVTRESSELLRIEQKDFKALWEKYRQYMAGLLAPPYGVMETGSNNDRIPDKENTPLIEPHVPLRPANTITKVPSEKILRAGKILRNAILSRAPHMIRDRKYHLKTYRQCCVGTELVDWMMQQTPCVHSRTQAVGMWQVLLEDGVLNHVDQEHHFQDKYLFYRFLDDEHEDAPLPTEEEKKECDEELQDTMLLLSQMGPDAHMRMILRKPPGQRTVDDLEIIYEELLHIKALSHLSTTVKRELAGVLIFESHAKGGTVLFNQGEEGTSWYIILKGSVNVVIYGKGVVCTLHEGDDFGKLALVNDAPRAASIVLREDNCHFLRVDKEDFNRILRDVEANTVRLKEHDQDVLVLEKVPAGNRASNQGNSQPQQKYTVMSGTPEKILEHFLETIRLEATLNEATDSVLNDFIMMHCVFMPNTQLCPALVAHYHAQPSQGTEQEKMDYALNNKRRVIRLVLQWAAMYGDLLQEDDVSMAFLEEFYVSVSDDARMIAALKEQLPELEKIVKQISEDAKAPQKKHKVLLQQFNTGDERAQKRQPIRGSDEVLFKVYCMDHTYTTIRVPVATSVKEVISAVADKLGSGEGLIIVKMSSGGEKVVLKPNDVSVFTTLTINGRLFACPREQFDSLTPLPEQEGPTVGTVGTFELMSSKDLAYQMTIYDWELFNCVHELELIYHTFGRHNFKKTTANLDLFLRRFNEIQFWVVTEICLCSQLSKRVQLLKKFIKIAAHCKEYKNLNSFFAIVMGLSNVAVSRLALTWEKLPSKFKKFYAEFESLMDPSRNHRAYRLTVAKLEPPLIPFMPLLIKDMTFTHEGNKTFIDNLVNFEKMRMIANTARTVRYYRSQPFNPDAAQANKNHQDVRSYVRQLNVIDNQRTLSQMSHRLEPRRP
Chain of Glucocorticoid receptor (Homo sapiens) (P04150 whole entry, looked up, the tested form may be a part): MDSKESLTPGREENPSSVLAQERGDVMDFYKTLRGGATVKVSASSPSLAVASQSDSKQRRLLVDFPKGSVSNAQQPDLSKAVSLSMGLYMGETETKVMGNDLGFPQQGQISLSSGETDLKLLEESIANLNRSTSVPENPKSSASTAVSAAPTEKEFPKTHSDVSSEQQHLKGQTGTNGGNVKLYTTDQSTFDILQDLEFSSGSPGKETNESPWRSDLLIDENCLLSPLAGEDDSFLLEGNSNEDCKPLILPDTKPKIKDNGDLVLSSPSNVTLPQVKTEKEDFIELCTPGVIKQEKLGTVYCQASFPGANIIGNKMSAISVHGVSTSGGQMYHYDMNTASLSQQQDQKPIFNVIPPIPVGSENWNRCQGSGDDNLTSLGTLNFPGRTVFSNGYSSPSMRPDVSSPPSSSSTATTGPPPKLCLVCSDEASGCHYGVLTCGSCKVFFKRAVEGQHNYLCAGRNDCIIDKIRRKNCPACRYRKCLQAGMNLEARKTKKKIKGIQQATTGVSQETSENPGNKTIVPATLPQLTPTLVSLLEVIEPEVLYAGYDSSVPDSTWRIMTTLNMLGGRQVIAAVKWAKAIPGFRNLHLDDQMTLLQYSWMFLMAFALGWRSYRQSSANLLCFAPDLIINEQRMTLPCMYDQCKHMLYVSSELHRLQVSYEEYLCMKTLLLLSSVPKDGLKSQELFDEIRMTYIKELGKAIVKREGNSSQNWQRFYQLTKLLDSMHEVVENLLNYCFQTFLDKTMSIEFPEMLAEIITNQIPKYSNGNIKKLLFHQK
Chain of Rap guanine nucleotide exchange factor 3 (Homo sapiens) (O95398 whole entry, looked up): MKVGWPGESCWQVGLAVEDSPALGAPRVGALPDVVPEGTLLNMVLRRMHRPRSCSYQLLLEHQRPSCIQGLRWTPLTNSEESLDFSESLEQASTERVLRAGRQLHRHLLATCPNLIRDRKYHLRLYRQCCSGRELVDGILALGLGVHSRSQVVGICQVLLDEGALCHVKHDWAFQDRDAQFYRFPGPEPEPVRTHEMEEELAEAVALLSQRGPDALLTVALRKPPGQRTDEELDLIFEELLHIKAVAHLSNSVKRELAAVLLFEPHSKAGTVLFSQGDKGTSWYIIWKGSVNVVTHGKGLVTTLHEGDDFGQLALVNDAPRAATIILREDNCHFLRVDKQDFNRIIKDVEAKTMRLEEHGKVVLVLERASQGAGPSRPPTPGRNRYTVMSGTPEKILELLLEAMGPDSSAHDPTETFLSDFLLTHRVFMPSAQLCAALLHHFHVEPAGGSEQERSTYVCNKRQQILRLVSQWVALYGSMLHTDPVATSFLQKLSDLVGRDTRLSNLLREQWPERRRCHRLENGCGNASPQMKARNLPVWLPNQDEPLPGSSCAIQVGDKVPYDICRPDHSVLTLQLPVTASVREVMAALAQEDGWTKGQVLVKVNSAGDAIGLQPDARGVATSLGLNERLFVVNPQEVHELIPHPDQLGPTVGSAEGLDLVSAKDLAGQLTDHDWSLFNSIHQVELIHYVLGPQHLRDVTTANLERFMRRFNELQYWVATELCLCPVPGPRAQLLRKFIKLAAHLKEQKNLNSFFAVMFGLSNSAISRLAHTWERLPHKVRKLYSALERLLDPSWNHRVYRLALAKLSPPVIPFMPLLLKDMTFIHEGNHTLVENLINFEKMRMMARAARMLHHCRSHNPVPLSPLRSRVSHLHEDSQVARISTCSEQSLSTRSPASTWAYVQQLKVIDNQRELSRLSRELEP
Chain of Cytochrome P450 3A4 (Homo sapiens) (P08684 whole entry, looked up): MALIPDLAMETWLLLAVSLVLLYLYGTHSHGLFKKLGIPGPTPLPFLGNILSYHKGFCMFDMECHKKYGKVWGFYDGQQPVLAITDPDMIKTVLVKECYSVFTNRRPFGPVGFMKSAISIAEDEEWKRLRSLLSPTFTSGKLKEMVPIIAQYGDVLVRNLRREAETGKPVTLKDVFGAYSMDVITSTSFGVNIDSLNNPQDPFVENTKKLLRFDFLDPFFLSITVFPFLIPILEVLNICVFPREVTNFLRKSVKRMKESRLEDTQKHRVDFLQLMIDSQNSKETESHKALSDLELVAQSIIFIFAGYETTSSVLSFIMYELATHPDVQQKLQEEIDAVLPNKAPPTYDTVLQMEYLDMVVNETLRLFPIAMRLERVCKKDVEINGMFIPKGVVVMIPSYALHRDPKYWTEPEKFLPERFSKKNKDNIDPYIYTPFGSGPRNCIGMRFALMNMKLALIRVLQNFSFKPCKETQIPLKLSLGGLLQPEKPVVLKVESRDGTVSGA
Chain of Cytochrome P450 2C9 (Homo sapiens) (P11712 whole entry, looked up): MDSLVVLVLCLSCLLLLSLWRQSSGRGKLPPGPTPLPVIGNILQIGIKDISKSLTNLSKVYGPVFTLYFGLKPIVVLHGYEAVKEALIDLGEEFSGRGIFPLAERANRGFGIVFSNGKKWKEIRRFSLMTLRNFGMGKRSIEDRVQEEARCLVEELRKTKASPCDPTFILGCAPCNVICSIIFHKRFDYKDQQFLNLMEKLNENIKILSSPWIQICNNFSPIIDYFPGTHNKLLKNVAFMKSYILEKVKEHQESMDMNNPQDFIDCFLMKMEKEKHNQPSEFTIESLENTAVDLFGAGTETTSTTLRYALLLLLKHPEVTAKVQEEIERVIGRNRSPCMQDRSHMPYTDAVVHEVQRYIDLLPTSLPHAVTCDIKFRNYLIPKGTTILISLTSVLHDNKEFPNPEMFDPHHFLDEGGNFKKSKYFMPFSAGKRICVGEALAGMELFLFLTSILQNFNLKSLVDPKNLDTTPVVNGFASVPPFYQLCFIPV
Chain of Cytochrome P450 2D6 (Homo sapiens) (P10635 whole entry, looked up): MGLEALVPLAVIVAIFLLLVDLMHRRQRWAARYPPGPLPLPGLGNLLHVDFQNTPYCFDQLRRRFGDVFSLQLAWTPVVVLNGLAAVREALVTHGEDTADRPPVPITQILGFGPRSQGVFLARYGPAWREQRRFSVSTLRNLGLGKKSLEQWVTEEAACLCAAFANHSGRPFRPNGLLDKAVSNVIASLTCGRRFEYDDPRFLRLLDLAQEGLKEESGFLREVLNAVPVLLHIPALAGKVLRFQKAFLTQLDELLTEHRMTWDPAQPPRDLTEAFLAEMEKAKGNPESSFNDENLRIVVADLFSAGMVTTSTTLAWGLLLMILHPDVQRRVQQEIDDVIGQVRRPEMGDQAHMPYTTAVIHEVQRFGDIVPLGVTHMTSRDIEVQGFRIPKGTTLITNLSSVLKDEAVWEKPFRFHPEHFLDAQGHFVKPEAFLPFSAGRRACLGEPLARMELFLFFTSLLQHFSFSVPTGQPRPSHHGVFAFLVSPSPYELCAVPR
Chain of 3',5'-cyclic-AMP phosphodiesterase 4B (Homo sapiens) (Q07343 whole entry, looked up): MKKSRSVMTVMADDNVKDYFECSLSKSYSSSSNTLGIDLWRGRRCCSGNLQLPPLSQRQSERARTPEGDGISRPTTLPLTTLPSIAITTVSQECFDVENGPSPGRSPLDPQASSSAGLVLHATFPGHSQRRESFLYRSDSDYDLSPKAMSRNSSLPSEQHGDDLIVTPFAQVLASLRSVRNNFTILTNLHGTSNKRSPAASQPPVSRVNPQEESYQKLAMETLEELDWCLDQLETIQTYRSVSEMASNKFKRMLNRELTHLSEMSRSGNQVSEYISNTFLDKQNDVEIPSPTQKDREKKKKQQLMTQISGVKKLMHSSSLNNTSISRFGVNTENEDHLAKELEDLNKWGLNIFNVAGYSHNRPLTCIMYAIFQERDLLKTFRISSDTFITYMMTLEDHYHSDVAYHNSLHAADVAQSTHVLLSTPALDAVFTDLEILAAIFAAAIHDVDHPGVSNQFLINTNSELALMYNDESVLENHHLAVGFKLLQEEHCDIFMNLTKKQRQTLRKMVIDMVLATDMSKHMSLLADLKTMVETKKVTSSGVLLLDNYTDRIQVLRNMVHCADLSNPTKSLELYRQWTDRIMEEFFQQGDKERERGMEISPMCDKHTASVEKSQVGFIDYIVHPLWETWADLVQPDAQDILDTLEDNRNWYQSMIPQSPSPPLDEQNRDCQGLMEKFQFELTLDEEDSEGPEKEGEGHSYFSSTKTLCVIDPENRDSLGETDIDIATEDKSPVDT

CC(C)OC(=O)C(C#N)c1nc2ccccc2nc1N1CCCC1 (stereo not given)
inactive: activity change, negative = inhibition [1] 8.73% [at 17.2 µM] | activity change, negative = inhibition [2] -13.2% [at 17.2 µM] | outcome [3] | Potency [4] > 20.6 µM | Potency [5] | activation [6] 3.69% [at 17.1 µM, percent relative to cAMP agonist control] | Potency [7] | activity change, negative = inhibition [8] -19.9% [at 30.8 µM] | activation [9] 3.58% [at 30.8 µM]

COc1ccc(NC(=O)CN2CCN(c3c(C)cc(C)cc3C)CC2)cc1
inactive: Potency [5] | activation [6] 7.83% [at 17.1 µM, percent relative to cAMP agonist control] | Potency [7] | activity change, negative = inhibition [8] 9.75% [at 30.8 µM] | activation [9] 16.1% [at 30.8 µM]

CC1(C)[C@@H](O)CC[C@]2(C)C3C(O)C=C4[C@H]5C[C@@](C)(CO)CC[C@]5(C)CC[C@]4(C)[C@]3(C)CC[C@@H]12 (stereo not given in full)
inactive: Potency [5] | activation [6] -6.54% [at 17.1 µM, percent relative to cAMP agonist control] | Potency [7] | activity change, negative = inhibition [8] -3.14% [at 30.8 µM] | activation [9] -1.49% [at 30.8 µM]

CCOc1ccc2nc(NC3=NC(c4ccc(OC)cc4)CC(=O)N3)nc(C)c2c1 (stereo not given)
inactive: Potency [5] | activation [6] 2.86% [at 17.1 µM, percent relative to cAMP agonist control] | Potency [7] | activity change, negative = inhibition [8] -8.36% [at 30.8 µM] | activation [9] 10.5% [at 30.8 µM]

O=C1C=C(NCCc2cc(Br)c(O)c(Br)c2)C(=O)c2ncccc21
inactive: Potency [10] > 11.4 µM | Potency [4] > 46 µM | Potency [12] > 9.22 µM | activity change, negative = inhibition [13] 0.257% [at 11.4 µM] | Potency [14] | activity change, positive = activation [17] -62.8% [at 11.4 µM] | Potency [5] | activation [6] 5.19% [at 17.1 µM, percent relative to cAMP agonist control] | Potency [7] | activity change, negative = inhibition [8] -20.2% [at 30.8 µM] | activation [9] 14.9% [at 30.8 µM]
active: Potency [11] 3.16 µM | Potency [15] 1.58 µM | Potency [16] 3.16 µM | Potency [18] 1.58 µM

O=C(NCC(c1ccco1)N1CCCCC1)c1cccc(NS(=O)(=O)c2ccc(Br)cc2)c1 (stereo not given)
inactive: Potency [5] | activation [6] -6.31% [at 17.1 µM, percent relative to cAMP agonist control] | Potency [7] | activity change, negative = inhibition [8] -11.8% [at 30.8 µM] | activation [9] 29.4% [at 30.8 µM]

Cc1cccc(Cn2c(=O)oc3ccc(C)cc32)c1
inactive: Potency [5] | activation [6] 1.77% [at 17.1 µM, percent relative to cAMP agonist control] | Potency [7] | activity change, negative = inhibition [8] 0.42% [at 30.8 µM] | activation [9] 19.6% [at 30.8 µM]

COCCn1c(SCC(=O)c2c(C)[nH]c3ccccc23)nc2cc(C(=O)NC(C)C)ccc2c1=O
inactive: Potency [5] | Potency [6] | Potency [7] | Potency [8] | Potency [9]

COC(=O)C1=C(C)N(Cc2ccccc2)C(=O)N[C@H]1c1cccc(C(F)(F)F)c1
inactive: outcome [19] | outcome [20] | outcome [21] | outcome [22] | outcome [23] | Potency [5] | activation [6] 7.76% [at 17.1 µM, percent relative to cAMP agonist control] | Potency [7] | activity change, negative = inhibition [8] -21.1% [at 30.8 µM] | activation [9] 10.2% [at 30.8 µM]

COc1ccc(OC)c(N2C(=O)[C@@H]3C(c4ccccc4Cl)=NO[C@@H]3C2=O)c1
active: Potency [7] 6.01 µM
inactive: Potency [5] | Potency [6] | Potency [8] | Potency [9]

O=C(Nc1ccc(Br)cc1C(=O)O)c1ccc2c(c1)C(=O)N(Cc1ccccc1)C2=O
inactive: Potency [5] | Potency [6] | Potency [7] | Potency [8] | Potency [9]

NS(=O)(=O)c1ccc(N=Nc2ccc(=O)[nH]c2O)cc1
inactive: Potency [5] | activation [6] -0.407% [at 17.1 µM, percent relative to cAMP agonist control] | Potency [7] | activity change, negative = inhibition [8] -5.26% [at 30.8 µM] | activation [9] -0.888% [at 30.8 µM]
active: Potency [24] 6.31 µM

O=c1c2ccccc2nc(/C=C/c2cccnc2)n1Cc1ccccc1
inactive: Potency [5] | activation [6] 2.62% [at 17.1 µM, percent relative to cAMP agonist control] | Potency [7] | activity change, negative = inhibition [8] -16.6% [at 30.8 µM] | activation [9] 22.2% [at 30.8 µM]

Cc1ccc(C(=O)c2no[n+]([O-])c2C(=O)c2ccc(C)cc2)cc1
inactive: Potency [5] | Potency [6] | Potency [7] | Potency [8] | Potency [9]

O=C(O)CN1C(=O)/C(=C\C(Br)=C\c2ccccc2)SC1=S
inactive: Potency [5] | activation [6] 6.32% [at 17.1 µM, percent relative to cAMP agonist control] | Potency [7] | activity change, negative = inhibition [8] 0.657% [at 30.8 µM] | activation [9] 8.49% [at 30.8 µM]

Oc1cccc(-c2nc3ncccn3c2Nc2cccc(C(F)(F)F)c2)c1
inactive: Potency [5] | Potency [6] | Potency [7] | Potency [8] | Potency [9]
